The text below walks through data of PubChem BioAssay (NCATS).

One assay has as its system HEK293. Put plainly: Cytotoxic Profiling of Annotated Libraries Using Quantitative High-Throughput Screening (AID 1296008). For max response: % is set by controls: 0 for no effect and ±100 for the full control effect. Note: potency is the fitted concentration of half-maximal effect. The conditions noted are these: Five cell lines viability, CellTiter-Glo ATP luminescence, 48-72 h; max response: active compounds read low. The gist of the method:
(§1)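 Cytotoxicity was measured as CellTiter-Glo ATP luminescence, read after 10 min at room temperature. Compound treatment of the cells lasted 48 or 72 hr at 37 degrees Celsius in a qHTS format.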

Assay [1] relates to HaCat. The assay is described as above. The conditions noted are these: Five cell lines viability, CellTiter-Glo ATP luminescence, 48-72 h; max response: active compounds read low. The essentials: as §1
Another assay deals with NIH3T3. Described as above. Particulars: Five cell lines viability, CellTiter-Glo ATP luminescence, 48-72 h; max response: active compounds read low. The gist of the method:
as §1

Assay [2] relates to HACAT. Put plainly: qHTS assay to identify novel small-molecules to repurpose for Merkel cell carcinoma treatment (AID 1296009). The conditions noted are these: MCC and control cell lines, CellTiter-Glo viability, 72 h; at 44.8 µM (top of the series) unless noted. The essentials:
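After compound transfer in DMSO, plates were kept 72 hr at 37 degree celsius. Luminescent ATP signal from CellTiter-Glo served as viability measure, normalized against DMSO and no-cell controls.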

The test system of another assay is KB-3-1. Put plainly: Cytotoxic Profiling of Annotated Libraries Using Quantitative High-Throughput Screening (AID 1296008). For max response: % is set by controls: 0 for no effect and ±100 for the full control effect. Note: potency is the fitted concentration of half-maximal effect. The conditions noted are these: Five cell lines viability, CellTiter-Glo ATP luminescence, 48-72 h; max response: active compounds read low. The essentials: as §1

Records with an inconclusive call do not appear. Unmarked numbers belong to inactive results. The source made the active and inactive calls. Calls come from the whole dose curve; as a rule, active = well fitted inhibition curve with a large enough effect; inconclusive = small, poorly fitted or top-dose-only effect; inactive = flat fitted curve, though single readings scatter.
Note: nearly all actives have a fitted effect of over 60% in size.

Turning to `CC(=O)O[C@H]1C[C@H](OC(C)=O)[C@]2(C)[C@H](CC[C@@]34O[C@@H]3C3=C(C)C(=O)O[C@@H]3C[C@H]42)C1(C)C`, the Potency in the assay on HEK293 is 5.63 µM (active). Besides, the result with HaCat [1] was inactive. In addition, the max response in the assay with NIH3T3 was -18%. For the same compound, the outcome in the assay on HACAT [2] was “inactive [at 17.4 µM]”.
On to `O=C(Nc1ccc(-c2ccnc(Nc3ccc(N4CCOCC4)cc3)n2)cc1)C1CCCN1` (stereo unspecified), for which the Potency in the assay on HEK293 is 6.51 µM (active). For the same compound, the call in the assay with HaCat [1] and with HACAT [2] was inactive.
As for `CCC1C(=O)N(C)c2cnc(Nc3ccc(C(=O)NC4CCN(C)CC4)cc3OC)nc2N1C1CCCC1` (stereo unspecified), the max response in the assay with HEK293 was -124%. The Potency in the assay on NIH3T3 was 7.31 µM (active).
Consider `C=C(C)C(=O)O[C@H]1C[C@@](C)(O)C2(O)CCC(C)(/C=C3/OC(=O)C(COC)=C31)O2` (stereo partly specified), for which the Potency with HEK293 was 3.21 µM (active); with NIH3T3 it was 10.1 µM (active).
Taken in the same sequence, the figures for `Cc1ccc(O)cc1Nc1ccnc(Nc2cccc(C(N)=O)c2)n1` were 14.6 µM (active) and 2.31 µM (active).
On to `O=S(=O)(NCc1cccc2ccccc12)c1cc(Cl)c(Oc2cccc(N3CCNCC3)c2)s1`, for which the figures for the Potency in the assay on HEK293 and with NIH3T3 were 10.3 µM (active) and 14.6 µM (active), respectively.
Consider `C/C=C(/C)C(=O)OC1CC(C)(C)CC2C3=CCC4C5(C)CCC(O[C@@H]6O[C@H](C(=O)O)[C@@H](O)[C@H](O)[C@H]6O[C@@H]6O[C@H](CO)[C@H](O)[C@H](O[C@@H]7OC[C@H](O)[C@H](O)[C@H]7O[C@@H]7O[C@H](CO)[C@@H](O)[C@H](O)[C@H]7O)[C@H]6O)C(C)(C)C5CCC4(C)C3(C)C(O)C(O)C12CO` (stereo partly specified), for which the results for the max response in the assay on HaCat [1] and in the assay with KB-3-1 were -10.3% and -3.03%, respectively.
In the case of `COc1ccc(Oc2c(Cl)cnn(-c3cc(C)cc(C)c3)c2=O)cc1`, the values for the Potency in the assay with HEK293 and with NIH3T3 were 8.2 µM (active) and 25.9 µM (active), respectively.
For `O=C(NC1CCN(CCCCC2(C(=O)NCC(F)(F)F)c3ccccc3-c3ccccc32)CC1)c1ccccc1-c1ccc(C(F)(F)F)cc1`, the Potency in the assay with HEK293 was 11.6 µM (active); in the assay on NIH3T3, 7.31 µM (active).
Take `c1ccc(-c2cnn3cc(-c4ccc(OCCN5CCOCC5)cc4)cnc23)cc1`: the Potency in the assay on HEK293 is 2.31 µM (active). Also, the compound was called inactive in the assay on HaCat [1] and with HACAT [2].
For the compound `C[C@H]1CC[C@@]2(OC1)O[C@H]1CC3[C@@H]4CC[C@@H]5C[C@@H](O[C@@H]6O[C@H](CO)[C@@H](O[C@@H]7O[C@@H](C)[C@H](O)[C@@H](O)[C@H]7O)[C@H](O)[C@H]6O[C@@H]6O[C@H](CO)[C@@H](O)[C@H](O)[C@H]6O)CC[C@]5(C)C4CC[C@]3(C)[C@H]1[C@@H]2C` (stereo partly specified), the max response with HaCat [1] was -24.5%; with KB-3-1, 0.898%.
Take `O=c1[nH]c2cccc(N3CCN(Cc4ccc(-c5ccccc5)cc4)CC3)c2o1`: the max response in the assay with HaCat [1] was -18.1%.
On to `CN(C)C(=O)NC1(c2ccccc2)CCN(CCC[C@]2(c3ccc(Cl)c(Cl)c3)CCCN(C(=O)c3ccccc3)C2)CC1`, for which the Potency with HEK293 is 16.4 µM (active); in the assay on NIH3T3, 20.6 µM (active).
As for `O=c1ccc2ccc(OCCCCN3CCN(c4cccc5sccc45)CC3)cc2[nH]1`, the Potency in the assay with HEK293 is 11.6 µM (active). In addition, the max response in the assay on NIH3T3 is -13.6%.
As for `COc1cccc(OCCCN)c1-c1cc(Nc2cnc(C#N)cn2)n[nH]1`, the Potency with HEK293 was 0.0103 µM (active); in the assay with NIH3T3, 0.0411 µM (active).
On to `C=C1[C@@H](OC(C)=O)CC[C@@]2(C)[C@@H](OC(C)=O)[C@H](OC(C)=O)C3=C(C)C[C@H](OC(=O)C(C)CC)[C@@H]([C@@H](OC(C)=O)[C@H]12)C3(C)C` (stereo partly specified), for which the Potency in the assay on HaCat [1] was 1.93 µM (active); in the assay with KB-3-1, 2.43 µM (active); in the assay on NIH3T3, 5.44 µM (active).
On the same counts, the results for `c1cc(NC2CCNCC2)nc(-c2cnc3ccccn23)c1` are 3.66 µM (active), 3.26 µM (active) and 5.8 µM (active).
In the case of `O=c1[nH]c2ccc(C#CCN3CCC(Cc4ccccc4)CC3)cc2[nH]1`, the max response in the assay on HaCat [1] was 0.764%; in the assay with KB-3-1, -17.6%.
On to `O=c1cc(N2CCN(c3cccc(C(F)(F)F)c3)CC2)[nH]c(=O)n1C1CCCCC1`, for which the max response in the assay with HaCat [1] is -21.7%; with NIH3T3, -29.2%. Moreover, in the assay with KB-3-1, the compound was classed as inactive.
Turning to `C/C=C(\C)C(=O)O[C@H]1C[C@](C)(O)[C@H]2CC=C(C)[C@H]2[C@@H]2OC(=O)[C@H](C)[C@H]21`, the max response with HaCat [1] is 2.74%; in the assay with KB-3-1, -0.753%; in the assay with NIH3T3, 0.0048%.
On the same counts, the results for `Cc1cc2sc(NC(=O)Cc3ccccc3)nc2cc1Cl` are -26.8%, 3.53% and 0.0198%.
In the case of `O=C([C@@H]1CCCN(c2ccc3[nH]c(C4(n5cc(Cl)cn5)CC4)nc3n2)C1)N1CCCC1`, the max response in the assay on HaCat [1] was -7.93%; in the assay on KB-3-1, -11.1%; with NIH3T3, -6.68%.
For the compound `C=CC(C)(C)C12CC3C(=O)N4C(CC5(C(C)(C)C=C)c6ccccc6NC45)C(=O)N3C1Nc1ccccc12` (stereo unspecified), the Potency in the assay on HaCat [1] is 11.2 µM (active). The max response with KB-3-1 was 3.74%; in the assay on NIH3T3, 1.64%.
